Experimental data taken from PubChem BioAssay (NCI).
This is part of a sample that, as a whole, favours compounds with a hit. Of some 79,000 tested, about 15% had one in any assay. Calls of active or inactive are those of the source. Cut-off read from the data, not from the text of the source: active = growth inhibition above about 70%; inactive = the rest. Where a SMILES comes first, the peptide text is derived from it. The star is where a group is joined. Cbz = O=C(OCc1ccccc1)*

What was measured:
[1] = NCI Yeast Anticancer Drug Screen. Data for the rad50 strain (AID 155);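 note: 0% = growth of vehicle-only cultures of the same strain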; settings: S. cerevisiae rad50 strain growth inhibition; at 50.0 µM; hits give high values
Outline: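 Vehicle-treated cultures provide the reference for the growth inhibition reported for compound-exposed, repair-deficient yeast.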

[2] = NCI Yeast Anticancer Drug Screen. Data for the mec2-1 strain (AID 157); settings: S. cerevisiae mec2-1 strain, at 50.0 µM, hits give high values
Outline: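 Using mec2-1 yeast: add compound, measure growth, express inhibition versus vehicle-treated cultures.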

[3] = NCI Yeast Anticancer Drug Screen. Data for the sgs1 mgt1 strain (AID 161);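 note: 0% = growth of cultures given vehicle only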; settings: S. cerevisiae sgs1 mgt1 strain, at 50.0 µM, hits give high values
Outline: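 Yeast cells carrying a defined DNA-repair defect were exposed to test compounds. Growth inhibition was measured relative to vehicle-treated controls.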

[4] = NCI Yeast Anticancer Drug Screen. Data for the cln2 rad14 strain (AID 165);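 note: 0% = growth equal to vehicle treated cultures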; settings: S. cerevisiae cln2 rad14 strain, at 50.0 µM, hits give high values
Outline: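 Yeast strain cln2 rad14, bearing defects in cell cycle control and DNA repair, serves as the test system; values reflect growth inhibition compared with vehicle.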

[5] = NCI Yeast Anticancer Drug Screen. Data for the bub3 strain (AID 167); settings: S. cerevisiae bub3 mutant strain, at 50.0 µM, hits give high values
Outline: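 Mutant yeast screening strain plus compound; vehicle-treated cultures serve as the 0% inhibition reference.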

[6] = NCI Yeast Anticancer Drug Screen. Data for the mlh1 rad18 strain (AID 175); settings: S. cerevisiae mlh1 rad18 strain growth inhibition; at 50.0 µM; hits give high values
Outline: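 Steps: expose repair-defective yeast to compound; measure growth; express inhibition against vehicle-treated controls.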

Measured: growth inhibition

O=N[O-].O=N[O-].[Co].[NH-]CC[N-]CC[N-]CC[NH-]
inactive: [1] 10.4% | [2] 7.2% | [3] 1.9% | [4] 3.65% | [5] 19.6% | [6] 11%

COc1ccc(N=C2C(=Nc3ccc(OC)cc3)N(S(=O)(=O)c3ccccc3)C(=S)N2c2ccc(OC)cc2)cc1
inactive: [1] -11.8% | [2] -35% | [3] -35.5% | [4] -23.9% | [5] 0.2% | [6] -26.1%

Cc1c2oc3c(C)ccc(C(=O)NCCc4ccco4)c3nc-2c(C(=O)NCCc2ccco2)c(N)c1=O
inactive: [1] 39.5% | [2] 7.85% | [3] 12.8% | [4] 15.7% | [5] 0.75% | [6] 44.4%

COC(=O)c1nc(N)nc(C(=O)OC)c1C(=O)/C=C/c1ccccc1
inactive: [1] -4.2% | [2] -8.5% | [3] -21.5% | [4] -16.1% | [5] -26.4% | [6] -17.6%

OCc1c(CO)c(-c2ccc(Cl)c(Cl)c2)n2c1CCC2
inactive: [1] 13.4% | [2] 2.4% | [3] 8.1% | [4] 14.9% | [5] -0.2% | [6] 51%

O=Cc1cc2c(cc1-c1c(C=O)ccc3c1OCO3)OCO2
inactive: [1] 58.2% | [2] 27.2% | [3] 46.9% | [4] 18.6% | [5] 30.9% | [6] 26.6%

O=C1C(Cl)=C(NC(CO)(CO)CO)C(=O)c2ccccc21
inactive: [1] 4.7% | [2] 16.6% | [3] -6.05% | [4] 1.6% | [5] 8.45% | [6] 8.15%

C1CCCC2(CCC1)OCCO2
inactive: [1] 0.7% | [2] 10.4% | [3] -4.05% | [4] -9.55% | [5] 17.1% | [6] 1.65%

COc1c(Cl)cc(NC(=S)C#N)cc1Cl
inactive: [1] 20.2% | [2] 20% | [3] 15.2% | [4] 39.6% | [5] 15.4% | [6] -30.9%

Cc1cn(C2CC(O)C(O)C(C)O2)c(=O)[nH]c1=O (stereo unspecified)
inactive: [1] 22.2% | [2] 6.15% | [3] 24.6% | [4] 5.8% | [5] 12.2% | [6] 25.4%

CCSCCCCSCC
inactive: [1] -2.85% | [2] -34.4% | [3] -15.7% | [4] 3.35% | [5] 6.3% | [6] -2.2%

CCOC(=O)/C=C(\C)c1ccc(OC)cc1
inactive: [1] 7.2% | [2] -22.4% | [3] -3.3% | [4] -7.5% | [5] -8.7% | [6] 11.8%

COc1ccc(C2OC2C(=O)c2ccccc2)cc1 (stereo unspecified)
inactive: [1] 6.75% | [2] 0.7% | [3] 19.4% | [4] -14.2% | [5] 12.3% | [6] -1.25%

O=C(/C(=C(/[O-])C(F)(F)F)[n+]1cccc2ccccc21)C(F)(F)F
inactive: [1] -8.6% | [2] -4.65% | [3] -11.2% | [4] -10.4% | [5] -1.4% | [6] 5.2%

CCCCNC(=O)OCC
inactive: [1] -34.5% | [2] -25.6% | [3] 2.4% | [4] -26.8% | [5] -0.35% | [6] 5.9%

O=C1C(NS(=O)(=O)c2ccccc2)=C(n2cnc3ccccc32)C(=O)c2ccccc21
inactive: [1] 0.75% | [2] 4.4% | [3] 12.1% | [4] -1.95% | [5] 1.65% | [6] -58.8%

C(=C\P(c1ccccc1)c1ccccc1)/P(/C=C/P(c1ccccc1)c1ccccc1)c1ccccc1
inactive: [1] -18.4% | [2] -14.8% | [3] -42.1% | [4] 8.15% | [5] -18.9% | [6] -28.1%

OCCN(Cc1ccccc1)C(c1ccccc1)c1ccccc1
active: [1] 98.8% | [2] 98.9% | [3] 98.8% | [4] 98.4% | [5] 98.5% | [6] 98.9%

Cc1ccc(/C(O)=C/c2nc3ccc([N+](=O)[O-])cc3nc2/C=C(\O)c2ccc(C)cc2)cc1
inactive: [1] 13.8% | [2] -3.45% | [3] -23.1% | [4] -28.6% | [5] -19.2% | [6] -14%

N#C/C(=C\NC(=S)Nc1ccc(S(=O)(=O)Nc2nccs2)cc1)C(=O)c1ccc2ccccc2c1
inactive: [1] 7.7% | [2] 1.8% | [3] 14.3% | [4] -9.75% | [5] -8% | [6] 16.4%

COC(=O)c1ccc(Cl)cc1
inactive: [1] 19.4% | [2] -3.2% | [3] -8.8% | [4] 14.3% | [5] 14.5% | [6] 2.45%

COc1cc(C=O)ccc1OC(=O)Nc1ccc(F)c([N+](=O)[O-])c1
inactive: [1] 0.8% | [2] 30.4% | [3] 19.1% | [4] -2.45% | [5] 28.1% | [6] 14.7%

O=[N+]([O-])c1ccc(Sc2ccc([N+](=O)[O-])cc2)cc1
inactive: [1] 2.35% | [2] 1.45% | [3] 8% | [4] 22.6% | [5] -0.1% | [6] 11.3%

N#C/C(=C(/N)N1CCOCC1)N1CCOCC1
inactive: [1] -18.4% | [2] -8.95% | [3] -9.15% | [4] -13.6% | [5] 16.1% | [6] -4.2%

O=C(CCN1C(=O)c2ccccc2C1=O)NCS(=O)(=O)O
inactive: [1] -11.8% | [2] -4.7% | [3] -11.1% | [4] -47.5% | [5] 16.2% | [6] -17.5%

FC(F)(F)c1ccc2c(c1)N(CCCN1CCN(CCN3CCCCC3)CC1)c1ccccc1S2
active: [1] 88.9% | [3] 89% | [5] 87.4% | [6] 91.8%
inactive: [2] 46% | [4] 27.2%

NC(=S)N/N=C/c1ncccc1N
inactive: [1] 14.8% | [2] 50.6% | [3] 39.2% | [4] 35% | [5] 34.9% | [6] -21.7%

CC(NC(=O)C(NC(=O)OCc1ccccc1)C(C)C)C(=O)NCC(=O)O (stereo not drawn) (Cbz-Val-Ala-Gly-OH; configuration not given here)
inactive: [1] -0.05% | [2] -23.2% | [3] -9.9% | [4] 19.8% | [5] 7.1% | [6] -4.45%

CCOC(=O)Oc1ccc2[nH]c3c(C)cc(N)c(C)c3c2c1
inactive: [1] 2.35% | [2] -33.2% | [3] -30.5% | [4] -7.8% | [5] -22.2% | [6] -11.1%

ClCCCCCc1c2nc(c(CCCCCCl)c3ccc([nH]3)c(CCCCCCl)c3ccc([nH]3)c(CCCCCCl)c3nc1C=C3)C=C2
inactive: [1] -14.2% | [2] -19.1% | [3] -20.6% | [4] 3.75% | [5] 4.9% | [6] -47.4%

CC(C)=C(C)CCC(C)CC(C)O (stereo unspecified)
inactive: [1] -2.9% | [2] -14% | [3] -0.05% | [4] -5.6% | [5] -5.9% | [6] -5.85%

CC1(C)SC(N=C=Nc2ccccc2)CN1C=O (stereo unspecified)
inactive: [1] 8.55% | [2] 1.85% | [3] -14.4% | [4] -10.1% | [5] 9.5% | [6] -0.4%

CNC(=O)SC1=NS(=O)(=O)c2ccc(Cl)cc2N1
inactive: [1] 18.6% | [2] 19.5% | [3] 33.4% | [4] 23.1% | [5] 17.6% | [6] 42.5%

O=C(Cc1ccccc1)N/N=C\Cc1ccccc1
inactive: [1] -4.85% | [2] 22.8% | [3] 20.8% | [4] -14.1% | [5] -2.35% | [6] 2.25%

Nc1ccc(S(=O)(=O)CCO)cc1
inactive: [1] 1.1% | [2] -7.5% | [3] 4.65% | [4] 4.45% | [5] -5.6% | [6] 3.6%

CCn1c(=O)c(C(=O)O)c(Cl)c2cc3c(cc21)OCO3
inactive: [1] 10.3% | [2] 9% | [3] 17.5% | [4] 18.9% | [5] 6.15% | [6] 38.2%

O=C(O)C(=Cc1ccc(-c2ccc([N+](=O)[O-])cc2)o1)C(=O)O
inactive: [1] 6.95% | [2] 0.7% | [3] -12.8% | [4] 29.9% | [5] 15.8% | [6] 12.4%

C[N+]1(C)C2C=CCC1CSC2 (stereo unspecified)
inactive: [1] 4.55% | [2] 0.15% | [3] -3.8% | [4] 3.65% | [5] 2.75% | [6] 12.8%

NC(Cc1ccc(F)cc1)(C(=O)O)c1ccccc1 (stereo unspecified)
inactive: [1] 5.2% | [2] 28.5% | [3] 8.55% | [4] -23.4% | [5] 5.85% | [6] 28.8%

CC12CC3CC(C)(C1)CC(CN=C(N)CS)(C3)C2
active: [1] 98.9% | [2] 99.5% | [3] 99.5% | [4] 99.2% | [5] 99.2% | [6] 99.3%

CC(=O)NC(c1ccc(Cl)cc1)(c1ccc(Cl)cc1)C(Cl)(Cl)Cl
inactive: [1] -18.6% | [2] -35% | [3] -7.4% | [4] 8.5% | [5] 10.4% | [6] -3.25%
